Measured values taken from the supplement of paper PMC8975748.
Counter-ions that a name gives are not always drawn. ± gives the standard deviation of the averaged measurements.

Legend:
[1] = test system: Saccharomyces cerevisiae BY4741 SeMeCo community; experiment: z-score of prototroph abundance vs DMSO median; higher = larger share of this subpopulation than in DMSO controls; conditions: 10 µM; 24 h; SM minimal medium; subpopulation (auxotrophy): Prototroph
Procedure, shortened: (§1)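 Subpopulation abundance was reported as a z-score against the median of vehicle wells. The Saccharomyces cerevisiae BY4741 community, carrying four plasmids that each restored one auxotrophy and encoded a distinct fluorescent protein, was grown 24 h in minimal SM medium in 384-well plates holding library drugs at 10 µM final. Cells were paraformaldehyde-fixed and imaged by automated confocal microscopy, with single-auxotroph fluorescent strains used for thresholds and autofluorescence correction.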

[2] = test system: Saccharomyces cerevisiae BY4741 SeMeCo community; experiment: z-score of subpopulation abundance vs DMSO median, subpopulation auxotrophic for M; higher = larger share of this subpopulation than in DMSO controls; conditions: 10 µM; 24 h; SM minimal medium; subpopulation (auxotrophy): M
Procedure, shortened: as §1

[3] = test system: Saccharomyces cerevisiae BY4741 SeMeCo community; experiment: z-score of subpopulation abundance vs DMSO median, subpopulation auxotrophic for L; higher = larger share of this subpopulation than in DMSO controls; conditions: 10 µM; 24 h; SM minimal medium; subpopulation (auxotrophy): L
Procedure, shortened: as §1

[4] = test system: Saccharomyces cerevisiae BY4741 SeMeCo community; experiment: z-score of subpopulation abundance vs DMSO median, subpopulation auxotrophic for U; higher = larger share of this subpopulation than in DMSO controls; conditions: 10 µM; 24 h; SM minimal medium; subpopulation (auxotrophy): U
Procedure, shortened: as §1

[5] = test system: Saccharomyces cerevisiae BY4741 SeMeCo community; experiment: z-score of subpopulation abundance vs DMSO median, subpopulation auxotrophic for H; higher = larger share of this subpopulation than in DMSO controls; conditions: 10 µM; 24 h; SM minimal medium; subpopulation (auxotrophy): H
Procedure, shortened: as §1

[6] = test system: Saccharomyces cerevisiae BY4741 SeMeCo community; experiment: z-score of subpopulation abundance vs DMSO median, subpopulation auxotrophic for LU; higher = larger share of this subpopulation than in DMSO controls; conditions: 10 µM; 24 h; SM minimal medium; subpopulation (auxotrophy): LU
Procedure, shortened: as §1

[7] = test system: Saccharomyces cerevisiae BY4741 SeMeCo community; experiment: z-score of subpopulation abundance vs DMSO median, subpopulation auxotrophic for LM; higher = larger share of this subpopulation than in DMSO controls; conditions: 10 µM; 24 h; SM minimal medium; subpopulation (auxotrophy): LM
Procedure, shortened: as §1

[8] = test system: Saccharomyces cerevisiae BY4741 SeMeCo community; experiment: z-score of subpopulation abundance vs DMSO median, subpopulation auxotrophic for HM; higher = larger share of this subpopulation than in DMSO controls; conditions: 10 µM; 24 h; SM minimal medium; subpopulation (auxotrophy): HM
Procedure, shortened: as §1

[9] = test system: Saccharomyces cerevisiae BY4741 SeMeCo community; experiment: z-score of subpopulation abundance vs DMSO median, subpopulation auxotrophic for HU; higher = larger share of this subpopulation than in DMSO controls; conditions: 10 µM; 24 h; SM minimal medium; subpopulation (auxotrophy): HU
Procedure, shortened: as §1

[10] = test system: Saccharomyces cerevisiae BY4741 SeMeCo community; experiment: z-score of subpopulation abundance vs DMSO median, subpopulation auxotrophic for UM; higher = larger share of this subpopulation than in DMSO controls; conditions: 10 µM; 24 h; SM minimal medium; subpopulation (auxotrophy): UM
Procedure, shortened: as §1

[11] = test system: Saccharomyces cerevisiae BY4741 SeMeCo community; experiment: z-score of subpopulation abundance vs DMSO median, subpopulation auxotrophic for HL; higher = larger share of this subpopulation than in DMSO controls; conditions: 10 µM; 24 h; SM minimal medium; subpopulation (auxotrophy): HL
Procedure, shortened: as §1

[12] = test system: Saccharomyces cerevisiae BY4741 SeMeCo community; experiment: z-score of subpopulation abundance vs DMSO median, subpopulation auxotrophic for HUM; higher = larger share of this subpopulation than in DMSO controls; conditions: 10 µM; 24 h; SM minimal medium; subpopulation (auxotrophy): HUM
Procedure, shortened: as §1

[13] = test system: Saccharomyces cerevisiae BY4741 SeMeCo community; experiment: z-score of subpopulation abundance vs DMSO median, subpopulation auxotrophic for HLUM; higher = larger share of this subpopulation than in DMSO controls; conditions: 10 µM; 24 h; SM minimal medium; subpopulation (auxotrophy): HLUM
Procedure, shortened: as §1

[14] = test system: Saccharomyces cerevisiae BY4741 SeMeCo community; experiment: z-score of subpopulation abundance vs DMSO median, subpopulation auxotrophic for HLM; higher = larger share of this subpopulation than in DMSO controls; conditions: 10 µM; 24 h; SM minimal medium; subpopulation (auxotrophy): HLM
Procedure, shortened: as §1

[15] = test system: Saccharomyces cerevisiae BY4741 SeMeCo community; experiment: z-score of subpopulation abundance vs DMSO median, subpopulation auxotrophic for LUM; higher = larger share of this subpopulation than in DMSO controls; conditions: 10 µM; 24 h; SM minimal medium; subpopulation (auxotrophy): LUM
Procedure, shortened: as §1

[16] = test system: Saccharomyces cerevisiae BY4741 SeMeCo community; experiment: mean cell size (pixel area) (pixels); higher = larger cells; conditions: 10 µM; 24 h; SM minimal medium
Procedure, shortened: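 Drug was acoustically predosed into 384-well plates to a final 10 µM in SM medium, and each well received 70 µl of Saccharomyces cerevisiae BY4741 diluted to OD600 = 0.3 from an overnight preculture at OD600 = 1.0. This four-plasmid fluorescent community carries one fluorescent marker per plasmid, and each plasmid complements one auxotrophy. After 24 h, the cells were fixed with paraformaldehyde and imaged by automated confocal microscopy, and Harmony analysis yielded mean cell pixel area per well. Each value is averaged over 3 replicates. Same SeMeCo high-content imaging drug screen: Selleck FDA-approved drugs at 10 µM, 24 h in SM medium, 384-well plates, 3 replicates.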

| SMILES | z-score of prototroph abundance [1] | z-score of subpopulation abundance [2] | z-score of subpopulation abundance [3] | z-score of subpopulation abundance [4] | z-score of subpopulation abundance [5] | z-score of subpopulation abundance [6] | z-score of subpopulation abundance [7] | z-score of subpopulation abundance [8] | z-score of subpopulation abundance [9] | z-score of subpopulation abundance [10] | z-score of subpopulation abundance [11] | z-score of subpopulation abundance [12] | z-score of subpopulation abundance [13] | z-score of subpopulation abundance [14] | z-score of subpopulation abundance [15] | mean cell size [16] |
| --- | --- | --- | --- | --- | --- | --- | --- | --- | --- | --- | --- | --- | --- | --- | --- | --- |
| CCN1CC(CCN2CCOCC2)C(c2ccccc2)(c2ccccc2)C1=O (stereo not drawn) [Doxapram HCl] | 0.14 | 0 | -1.14 | 0.42 | -0.42 | -1.17 | -0.29 | -0.61 | -0.57 | 0.7 | -1.3 | 0.9 | -0.71 |  |  |  |
| COC1C(O)CC(=O)OC(C)CC=CC=CC(OC2CCC(N(C)C)C(C)O2)C(C)CC(CC=O)C1OC1OC(C)C(OC2CC(C)(O)C(O)C(C)O2)C(N(C)C)C1O (stereo not drawn) [Spiramycin] | 0.08 | -0.36 | -0.29 |  |  | -0.46 | -0.48 |  | 0.31 | 0.4 | 0.65 | -0.02 | 0.17 | 0.43 | -0.43 |  |
| O=C1CN(/N=C/c2ccc([N+](=O)[O-])o2)C(=O)N1 [Nitrofurantoin] | 0.19 | 0.84 | -0.13 | -0.25 | -0.05 | -0.11 | -0.69 | -0.67 |  | 0.27 | 0.1 |  | -0.04 | -0.2 | -0.21 |  |
| N[C@H]1CONC1=O [L-Cycloserine] | -1.74 | -3.06 | 2.81 | -0.91 | 5.08 | 1.02 | 1.19 | 3.92 | 1.14 | -1.17 | 3.71 |  | 5.78 | 5.24 | 1.18 | 11.54 ± 0.047 |
| CO/N=C(\C(=O)N[C@@H]1C(=O)N2C(C(=O)O)=C(CSc3nnnn3C)CS[C@H]12)c1csc(N)n1 [Cefmenoxime hydrochloride] | -0.33 | 0.36 |  | -0.34 | 0.02 | 0.37 | 0.27 | 0.28 | -0.46 | 0.4 | -0.51 | -0.02 |  | -0.86 | -0.46 | 12.5 ± 0.38 |
| CCCCCCCCCC(=O)NC1C(Oc2c3cc4cc2Oc2ccc(cc2Cl)C(OC2OC(CO)C(O)C(O)C2NC(C)=O)C2NC(=O)C(NC(=O)C4NC(=O)C4NC(=O)C(Cc5ccc(c(Cl)c5)O3)NC(=O)C(N)c3ccc(O)c(c3)Oc3cc(O)cc4c3)c3ccc(O)c(c3)-c3c(OC4OC(CO)C(O)C(O)C4O)cc(O)cc3C(C(=O)O)NC2=O)OC(CO)C(O)C1O (stereo not drawn) [Teicoplanin] | -0.99 | 0.97 | -0.21 |  |  | 0.07 | 0.75 | 1.4 | 0.39 | 0.78 |  | 1.19 | -0.79 | -0.07 |  |  |
| O=C(O)c1cccnc1Nc1cccc(C(F)(F)F)c1 [Niflumic acid] | -0.15 | 0.7 | -0.68 |  | -0.77 | 0.28 |  | -0.03 | -0.46 | -0.28 |  | -0.49 |  |  | 0.4 | 12.9 ± 0.17 |
| CO/N=C(\C(=O)N[C@@H]1C(=O)N2C(C(=O)O)=C(COC(N)=O)CS[C@H]12)c1ccco1 [Cefuroxime sodium] | 0.23 | 0.78 | -0.97 |  | -1.01 | -1.06 | -0.79 | -0.58 | -0.93 | 0.13 | -0.76 | -0.92 | -0.98 |  | -0.31 | 12.47 ± 0.073 |
| CN[C@H](CC(C)C)C(=O)N[C@H]1C(=O)N[C@@H](CC(N)=O)C(=O)N[C@H]2C(=O)N[C@H]3C(=O)N[C@H](C(=O)N[C@H](C(=O)O)c4cc(O)cc(O)c4-c4cc3ccc4O)[C@H](O)c3ccc(c(Cl)c3)Oc3cc2cc(c3O[C@@H]2O[C@H](CO)[C@@H](O)[C@H](O)[C@H]2O[C@H]2C[C@](C)(N)[C@H](O)[C@H](C)O2)Oc2ccc(cc2Cl)[C@H]1O [Vancomycin] | 0.81 | -0.82 | -0.12 | -0.09 | -0.2 | 0.08 | -0.43 |  |  | -0.16 | -0.12 | -0.71 | -0.03 |  | -0.78 | 12.3 ± 0.13 |
| C[C@H]1COc2c(N3CCN(C)CC3)c(F)cc3c(=O)c(C(=O)O)cn1c23 [Levofloxacin hydrate] | -1.38 | 0.54 | 1.32 |  | 0.26 | 1.73 | 1.34 | 0.64 | 0.77 | 0.61 | 0.74 |  | 0.84 | 0.07 |  | 12.5 ± 0.29 |
| CC[C@H]1OC(=O)[C@H](C)[C@@H](O[C@H]2C[C@@](C)(OC)[C@@H](O)[C@H](C)O2)[C@H](C)[C@@H](O[C@@H]2O[C@H](C)C[C@H](N(C)C)[C@H]2O)[C@](C)(O)C[C@@H](C)C(=O)[C@H](C)[C@H]2OC(=O)O[C@@]21C [Erythromycin Cyclocarbonate] | -1.17 | -0.28 | 1.01 | 0.09 |  | 0.04 | 0.55 | 0.9 |  | 0.58 | 1.2 |  | 0.39 |  | 0.8 | 12.19 ± 0.065 |
| CO/N=C(\C(=O)N[C@@H]1C(=O)N2C(C(=O)OC(C)OC(C)=O)=C(COC(N)=O)CS[C@H]12)c1ccco1 (stereo partly drawn) [Cefuroxime axetil] | -0.04 | -0.61 | -0.95 |  | -0.4 | -0.86 | -1.34 | -0.74 | 0.15 | 0.26 | -0.54 | 0.05 | 0.39 | -0.11 |  |  |
| O=C([O-])CC(O)(CC(=O)[O-])C(=O)[O-].O=C([O-])CC(O)(CC(=O)[O-])C(=O)[O-].[Bi+3].[K+].[K+].[K+].[K+].[K+] [Bismuth Subcitrate Potassium] | 0.38 | -3.84 |  | -0.49 | 3.24 | 1.34 | -1.07 | -1.66 | 2.94 | -2.69 | 4.34 | -1.79 | 0.65 |  | 0.14 |  |
| CCOC(=O)C1=C(COCCN)NC(C)=C(C(=O)OC)C1c1ccccc1Cl (stereo not drawn) [Amlodipine] | 2.13 |  | 4.02 | -7 | 3.95 | -7.07 |  | 4.86 | -7.36 | -8.26 | 5.86 |  | -1.8 | 9.49 | -4.72 |  |
| CCOC(=O)c1ccc(N)cc1 [Benzocaine hydrochloride] |  | -1.03 | -0.9 | 1.42 | -0.31 |  | -0.93 | -0.65 | 0.87 | 0.51 | 0 | 0.44 | 0.01 | -0.46 | 0.12 | 12.43 ± 0.056 |
